According to PubChem BioAssay AID1626 (SRMLSC, 2009):
Among all 220,000 compounds or so, about 2,000 (0.91%) were called active. About 2% were inconclusive and are not listed. Rule as the data show it: inconclusive = inhibition above about 80% without an active follow-up result; inactive = below that; test concentration not stated here. A selection follows. Results with a measured potency or affinity are listed apart.

test: M. tuberculosis H37Rv growth inhibitors, H37Rv strain (AID 1626); conditions: stronger effect = higher value, concentration not given here;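 also: bacteria incubated seven days before Alamar blue readout; 0% = bacteria only wells and 100% = bacteria with antibiotic wells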

| SMILES | inhibition |
| --- | --- |
| N#Cc1c(SCC(=O)O)nc(-c2ccccc2)c2c1CCCC2 | -9.5% (inactive) |
| COC(=O)CSc1nc2c(c(-c3ccc(O)cc3)c1C#N)CCCC2 | -6.65% (inactive) |
| COc1ccc(-c2c(C#N)c(SCC(N)=O)nc3c2CCCC3)cc1 | 2.47% (inactive) |
| COc1cccc(NC(=O)CSc2nc3c(c(-c4ccco4)c2C#N)CCCC3)c1 | -2.62% (inactive) |
| COC(=O)CSc1nc(-c2ccc(C)cc2)c2c(c1C#N)CCCC2 | 72.2% (inactive) |
| CCSc1nc2c(c(-c3ccc(C)o3)c1C#N)CCCC2 | 2.67% (inactive) |
| Cc1ccc(-c2c(C#N)c(N)nc3c2CCCC3)o1 | -11.1% (inactive) |
| Cc1ccccc1NC(=O)CSc1nc2c(c(-c3ccco3)c1C#N)CCCC2 | -3.31% (inactive) |
| O=C(O)c1ccc(-c2noc(-c3cccc(F)c3)n2)cc1 | -9.57% (inactive) |
| COc1ccc2[nH]c(=O)c(CN(CCCN3CCOCC3)C(=O)NCc3ccccc3)cc2c1 | 6.13% (inactive) |
| COc1cc(NC(=O)CSc2nnc(Cn3nnc4ccccc43)n2C)cc(OC)c1 | 3.53% (inactive) |
| CCCCN(C)CCC(=O)Nc1ccc(OC)cc1OC | -13.6% (inactive) |
| Cc1ccccc1Nc1cc(C(=O)NCC2CCCO2)c2ccccc2n1 (configuration not stated) | 5.9% (inactive) |
| CCOC(=O)N1CCN(C(=S)Nc2cccc(C)c2)CC1 | -4.85% (inactive) |
| COc1ccc(C(=O)Nc2ccc(NC(=O)c3cccs3)cc2)cc1Cl | -14.7% (inactive) |
| CC(=O)Nc1ccc(C(=O)N/N=C/c2ccc(F)cc2)cc1 | 7.2% (inactive) |
| Cc1ccsc1C(C(=O)NC1CCCCC1)N(C(=O)c1csnn1)C1CC1 (configuration not stated) | -8.93% (inactive) |
| COC(=O)CSc1nc(-c2ccccc2)nc2ccccc12 | 5.34% (inactive) |
| COC(=O)CSc1cnc2ccccc2n1 | -1.39% (inactive) |
| Cc1ccc(-n2c(C)nn(CCOc3ccccc3)c2=O)cc1 | 6.33% (inactive) |
| CN(C)C(/C=C/Nc1cccc([N+](=O)[O-])c1)=C(C#N)C#N | -7.29% (inactive) |
| CCN(CC)c1nc(Oc2ccc(=O)[nH]n2)nc(N2CCOCC2)n1 | 0.81% (inactive) |
| Cc1ccccc1NC(=O)NC(C)(C)CC(C)(C)C | -4.38% (inactive) |
| COc1cccc(C(C(=O)NC(C)(C)C)N(CC(C)C)C(=O)CCC(=O)Nc2cc(C)on2)c1OC (configuration not stated) | -4.52% (inactive) |
| O=C(c1ccc(NC2=NC3CS(=O)(=O)CC3S2)cc1)N1CCN(C(=O)c2ccco2)CC1 (configuration not stated) | -2.98% (inactive) |

| SMILES | inhibition |
| --- | --- |
| Cc1ccc(-n2cc(CN3CCC(CO)(Cc4ccccc4)CC3)cn2)cc1 | 0.885% (inactive) |
| OCC1(Cc2cccc(C(F)(F)F)c2)CCN(Cc2cc(F)cc(F)c2)CC1 | 1.35% (inactive) |
| O=C(CCN1C(=O)c2ccccc2C1=O)C1=NN[C@@H]2C(=O)N(c3ccc4c(c3)OCO4)C(=O)[C@H]12 | -4.07% (inactive) |
| COc1ccc(CN(CC2CCCO2)C(=O)c2cc3sccc3n2C)c(OC)c1 (configuration not stated) | -12% (inactive) |
| CC1(C)Cc2c(sc3c2c(=O)n(-c2cccc(Cl)c2)c(=O)n3CC(N)=O)CO1 | -12.2% (inactive) |
| CCOC(=O)C1=CN(Cc2ccc(OC)cc2)C=C(C(=O)OCC)C1c1cccs1 | -0.52% (inactive) |
| Cc1cc(Nc2ccc(C)c(Cl)c2)nc(N2CCOCC2)n1 | 12.8% (inactive) |
| Cc1cc(C(=O)Nc2ccc3c(c2)OCCO3)c2ccccc2n1 | -3.31% (inactive) |
| O=C(Nc1ccc2c(c1)OCCO2)c1ccccc1F | 6.75% (inactive) |
| O=C(Nc1ccc2oc(-c3ccccc3Cl)nc2c1)c1ncn[nH]1 | 6.26% (inactive) |
| Cc1[nH]nc(NNC(=O)c2ccccc2)c1[N+](=O)[O-] | -6.74% (inactive) |
| O=C1NC(=O)N(c2ccccc2)C(=O)/C1=C/C=C/c1ccco1 | -5.19% (inactive) |
| O=C1NC(=O)N(c2ccccc2)C(=O)/C1=C\C=C\c1ccccc1 | -3.04% (inactive) |
| CN1C(=O)OC2(C)CCc3ccccc3C12C (configuration not stated) | -7.1% (inactive) |
| Cc1cc(C)n(-c2nc(N(C)C)nc(N(C)C)n2)n1 | -2.29% (inactive) |
| CC(C)Nc1nc(NC(C)C)nc(Nn2cnnc2)n1 | -7.25% (inactive) |
| Cc1cc(NCCO)nc(-n2nc(C)cc2C)n1 | 8.23% (inactive) |
| CNc1nc(C)nc(-n2nc(C)cc2C)n1 | 6.41% (inactive) |
| Cc1cc(C)n(-c2nc(C)nc(N)n2)n1 | -4.82% (inactive) |
| CC(=O)c1nnn(-c2nc(N)nc(N(c3ccccc3)c3ccccc3)n2)c1C | 3% (inactive) |
| Cc1ccccc1Nc1nc(N)nc(CCl)n1 | 77.4% (inactive) |
| Cc1cc(C)n(-c2nc(Nc3ccccc3)nc(-n3nc(C)cc3C)n2)n1 | -2.93% (inactive) |
| CCC1CCc2c(sc(NC(=O)C3c4ccccc4Oc4ccccc43)c2C(N)=O)C1 (configuration not stated) | 5.29% (inactive) |
| O=C(NC(=S)NCC1CCCO1)c1ccc(Cl)cc1 (configuration not stated) | 2.47% (inactive) |
| O=C(NCc1ccccc1)c1onc(CSc2ccccc2)c1C(=O)NCC1CC1 | -10.4% (inactive) |

| SMILES | inhibition |
| --- | --- |
| CC(C)c1nnc(NC(=O)CSc2nnc(-c3ccco3)o2)s1 | -0.02% (inactive) |
| O=C(Cn1c(=O)n(-c2ccccc2)c(=O)c2sccc21)NCc1ccccc1 | -8% (inactive) |
| CN(C)S(=O)(=O)c1cccc(C(=O)NCC2CCCO2)c1 (configuration not stated) | 4.28% (inactive) |
| CC(=O)c1c(C)[nH]c(C(=O)NCc2cccc(Cl)c2)c1C | -6.84% (inactive) |
| Cc1nnc(Sc2cc(C(=O)NCc3ccco3)c3ccccc3n2)s1 | 0.09% (inactive) |
| CCCCNc1nc(-c2ccccc2)nc(-n2ccnc2)n1 | 1.24% (inactive) |
| Cc1cc(C)n(-c2nnc(NCc3ccc(Cl)cc3)nn2)n1 | 8.99% (inactive) |
| Cc1cc(C)n(-c2nnc(NC(C)(C)C)nn2)n1 | -8.78% (inactive) |
| CC(C)Nc1nc(-c2ccccc2)nc(-n2ccnc2)n1 | 8.64% (inactive) |
| Cc1sc2nc(CN3CCCC3)nc(N3CCN(C(=O)c4ccco4)CC3)c2c1C | -1.07% (inactive) |
| Cc1ccccc1CC1(CO)CCCN(Cc2ccc(C#CC(C)(C)O)cc2)C1 (configuration not stated) | 8.42% (inactive) |
| COc1cccc(CN2CCC(C(=O)N3CCN(c4ccccc4F)CC3)CC2)c1 | -8.97% (inactive) |
| CCOC(=O)c1cccc(NC(=O)N[C@@H](C)C(=O)OC)c1 | -9.35% (inactive) |
| CC(=O)c1ccc(-n2cc(-c3ccc(C(C)(C)C)cc3)[n+]3c2SCCC3)cc1 | 40.7% (inactive) |
| COc1ccc(-c2cn(-c3ccc(Br)cc3)c3[n+]2CCS3)cc1 | 5.88% (inactive) |
| N#Cc1c(/N=C/C=C/c2ccccc2)sc2c1CCCC2 | -4.34% (inactive) |
| Cc1cccc(OCC2=NS(=O)(=O)c3ccccc3N2)c1 | -21.3% (inactive) |
| Cc1cc(C)nc(SCC(=O)Nc2nc(-c3ccccc3)c(-c3ccccc3)o2)n1 | 5.45% (inactive) |
| Cn1nnnc1SCC(=O)Nc1ccccc1-c1ccccc1 | 36.5% (inactive) |
| CCOC(=O)c1ccc(NC(=O)CSc2nnnn2CCCO)cc1 | 68.7% (inactive) |
| Cn1nnnc1SCC(=O)Nc1ccc(Oc2ccccc2)cc1 | 57.4% (inactive) |
| COc1ccc(NC(=O)CSc2nnnn2C)cc1 | -5.32% (inactive) |
| CCCCOC(=O)c1ccc(NC(=O)CSc2nncn2C)cc1 | 53.2% (inactive) |
| CCOC(=O)c1oc2ccc(S(=O)(=O)Nc3ccc4c(c3)n(C)c(=O)n4C)cc2c1C | -1.98% (inactive) |
| O=C1CCCC2=C1C(c1ccsc1)CC(=O)N2c1ccccc1F (configuration not stated) | -5.2% (inactive) |

| SMILES | inhibition |
| --- | --- |
| CCN(CC)CCCNC(=O)c1ccccc1C | -9.77% (inactive) |
| O=C(c1ccccc1)N1CCC2(CC1)OCCO2 | -4.39% (inactive) |
| CCN=C1SC(C(=O)Nc2cccc(Cl)c2)CC(=O)N1CC (configuration not stated) | 2.07% (inactive) |
| O=C(c1cc2nc(-c3ccccc3)cc(-c3ccccc3)n2n1)N1CCCC1 | -3% (inactive) |
| CN1CCN(C(=O)c2cc3nc(-c4ccccc4)cc(-c4ccccc4)n3n2)CC1 | 4.38% (inactive) |
| CCCCn1c(=O)c(CCC(=O)OCC(=O)NC(=O)NCCC(C)C)nc2ccccc21 | -5.41% (inactive) |
| On1nnc2ccc(C(F)(F)F)cc21 | 0.915% (inactive) |
| S=C1NC2=C(CCCC2)C2(CCCCC2)N1 | 3.82% (inactive) |
| Cc1cccc(C)c1OCc1nc2ccccc2[nH]1 | -5.31% (inactive) |
| N=c1n(CCN2CCOCC2)c2ccccc2n1CC(=O)c1ccc(Cl)c(Cl)c1 | 17.4% (inactive) |
| N=c1n(CCN2CCCCC2)c2ccccc2n1CC(O)c1ccc(Cl)c(Cl)c1 (configuration not stated) | 57.5% (inactive) |
| Cc1ccc2nc(/C(C#N)=C\c3cc(O)ccc3[N+](=O)[O-])[nH]c2c1 | -7.37% (inactive) |
| N#C/C(=C\c1ccc(OC(=O)c2cccs2)cc1)c1nc2ccccc2[nH]1 | 28.1% (inactive) |
| Cc1ccc2nc(/C(C#N)=C/c3ccc(-c4cccc([N+](=O)[O-])c4)o3)[nH]c2c1 | 1.74% (inactive) |
| N#C/C(=C\c1ccc(OC(=O)c2ccc(Br)s2)cc1)c1nc2ccccc2[nH]1 | 66.1% (inactive) |
| CN(Cc1nc(Cc2cccc(C(F)(F)F)c2)no1)C1CC(C)(C)NC(C)(C)C1 | 4.06% (inactive) |
| COc1ccc(C(=O)NCC(=O)OCC(=O)NCCC2=CCCCC2)cc1 | 1.25% (inactive) |
| CCN(CC)S(=O)(=O)c1ccc(-c2nnc(SCC(N)=O)n2CC)cc1 | -3.31% (inactive) |
| CSc1ncc(CO)n1Cc1ccccc1 | -4.14% (inactive) |
| O=C(O)c1ccc(CS(=O)(=O)Cc2ccccc2F)o1 | -18.6% (inactive) |
| COc1ccc(-c2[nH]ncc2CN2CCN(c3ccc(F)cc3)CC2)cc1 | -12.3% (inactive) |
| COc1ccc(-c2[nH]ncc2CN2CCCN(c3ccccc3)CC2)c(F)c1 | -1.64% (inactive) |
